From PubChem
TGFb SMAD3 inh – blocks TGF-b signaling | HepG2 CAGA-GFP TGF-b/SMAD3 reporter, GFP fluorescence, 18 h; TGF-beta stimulated, 500 pg/mL final | Potency, µM (top dose mostly 46.1 µM), without a hit: at the top dose activity, negative = inhibition, most hits filed as inhibitors | actives 1.2% (n = 410,000); note: % is set by controls: 0 for no effect and ±100 for the full control effect; nearly all actives have a fitted effect of over 65% in size
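Smad-responsive CAGA-GFP expression was quantified in HEPG2 cells exposed to compounds and 500 pg/mL final TGF-beta for 18 h at 37 degrees C; unstimulated wells defined full inhibition.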
HT1080NT lethal – kills 2HG-producing HT-1080-NT fibrosarcoma cells; HT-1080-NT fibrosarcoma viability, CellTiter-Glo ATP luminescence, 48 h; Potency, µM (highest dose often 46.1 µM), for the others: top-dose activity, negative = less viability, most hits filed as cytotoxic; actives 1.6% (n = 360,000); AID 686970;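 note: NT is the 2HG producing partner of a matched IDH1 knockdown line; 0% = DMSO-treated cells and -100% = media-only wells without cells; nearly all actives have a fitted effect of over 55% in size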
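Luminescent CellTiter-Glo readout after 48 hours of compound exposure at 37 degrees C defined viability of HT-1080-NT cells. Activity was normalized to DMSO wells and cell-free media wells; concentration-response curves were fitted and assigned curve classes.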
HT1080 IDH1KD tx – toxicity to HT-1080 IDH1 knockdown cells (counter line). HT-1080 IDH1 knockdown viability, ATP luminescence, 48 h. Potency, µM (highest dose often 46.1 µM), inactives show top-dose activity, negative = toxicity, hits mostly cytotoxic. actives 2% (n = 360,000). AID 686971;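 note: 0% = DMSO wells and -100% = cell-free medium wells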
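HT-1080-IDH1KD cells (IDH1 knocked down), 750/well in RPMI with 5% FBS, treated with compound 48 h at 37 degrees C. Viability by CellTiter-Glo luminescence, normalised to DMSO and no-cell wells; concentration-response curves classed.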
KB-3-1 tox – KB-3-1 parental cell cytotoxicity. KB-3-1 viability, CellTiter-Glo ATP luminescence, 72 h. Potency, µM (series often up to 46.1 µM), most hits filed as cytotoxic. actives 1.4% (n = 400,000). AID 1347075; note: % is set by controls: 0 for no effect and ±100 for the full control effect; nearly all actives have a fitted effect of over 60% in size
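Parental KB-3-1 adenocarcinoma cells in phenol-red-free DMEM with 10% FBS were pin-treated with compounds at several concentrations, incubated 72 h at 37 °C, and viability read by CellTiter-Glo luminescence; concentration-effect curves were fitted after normalization.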
HepG2 viability – HepG2 cytotoxicity, counter-screen for TGF-b inhibitors. HepG2 CAGA-GFP viability, ATP luminescence, 18 h. AID 588856. actives 0.76% (n = 410,000). Potency, µM (highest dose often 46.1 µM), inactives show at the highest dose activity change, negative = cytotoxicity, most hits filed as cytotoxic
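HepG2 CAGA-GFP cells (1000/well, DMEM with 1% FBS) received compound, then TGF-beta at 500 pg/mL final, and were incubated 18 hours at 37 degrees C. Viability was read by CellTiter-Glo luminescence. Media-only wells were set as complete cell-killing and DMSO as no toxicity.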
KB-V1 MDR tox – kills drug-selected multidrug resistant KB-V1 cells; KB-V1 MDR cells viability, CellTiter-Glo, 72 h; Potency, µM (titrated, usually from 46.1 µM), hits mostly cytotoxic; actives 3.4% (n = 400,000); AID 1347076; note: % is set by controls: 0 for no effect and ±100 for the full control effect; nearly all actives have a fitted effect of over 60% in size
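Luminescent ATP read-out (CellTiter-Glo, 10 min) measures survival of drug-selected KB-V1 MDR cells after 72 h, 37 degrees C compound exposure. Medium: phenol-red-free DMEM, 10% FBS. Values from fitted concentration-response curves.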
Active calls of the source: *; i = inactive; ? = inconclusive; . = no result given; [ ] = dose if it differs, or a comment. Most compounds without a hit are left out; they make up all but 6.6% or so of the library. Calls come from the whole dose curve; as a rule, active = well fitted curve in the direction sought with a large enough effect; inconclusive = small, poorly fitted or top-dose-only effect, or another doubt; inactive = no such curve, though single readings can be large; an effect the other way counts as inactive or inconclusive. Potency is the fitted concentration of half-maximal effect.

SMILES	TGFb SMAD3 inh	HT1080NT lethal	HT1080 IDH1KD tx	KB-3-1 tox	HepG2 viability	KB-V1 MDR tox
OCC1(Cc2cccc(C(F)(F)F)c2)CCN(Cc2cc3ccccc3o2)CC1	?	21µM*	18µM*	?	i	?
Cc1c(NC2(c3nnnn3-c3ccc(Br)cc3)CCCCC2)c(=O)n(-c2ccccc2)n1C	6%	1%	-16%	i	-16%	3.7µM*
CCN(CC)C(=O)c1ccc(-c2cccs2)s1	-16%	-4%	-2%	i	-10%	i
Cc1c(C(=O)N2CCN(C/C=C/c3ccccc3)CC2)oc2c(F)cccc12	-6%	-1%	4%	i	1%	16µM*
COCCCNC(=O)/C(C#N)=C/c1cccc(NC(=O)c2ccccc2Cl)c1	?	?	15µM*	i	-51%	?
COc1ccc(NC(=O)N2CCC(c3nc(-c4cccs4)no3)CC2)cc1	-12%	8%	1%	i	5%	6.5µM*
NS(=O)(=O)c1ccc(CCNCc2cc(Cl)ccc2OCc2ccccc2)cc1	11µM*	?	?	i	-69%	i
COc1ccccc1NC(=S)N(CCc1ccc(OC)c(OC)c1)Cc1ccccn1	-19%	-2%	19%	i	-2%	?
N#C/C(=C\c1ccncc1)c1nc2ccccc2[nH]1	2%	-23%	-1%	i	-25%	i
Cc1ccc(-c2nnc(NC(=O)Nc3ccc4ccccc4c3)s2)cc1	.	.	.	i	.	?
CCSc1ncc(Cl)c(C(=O)N(Cc2ccccc2)c2ccc(OC)cc2)n1	.	.	.	.	-27%	.
O=C(c1ccc([N+](=O)[O-])s1)N1CCc2ccccc21	-15%	9%	12%	i	-3%	i
COc1ccc(CNC(=O)c2cccc3c(-c4cccc(C(N)=O)c4)coc23)cc1OC	-8%	?	5.8µM*	?	-31%	?
CCNc1nc2c(c(=O)n(C)c(=O)n2C)n1Cc1ccc(F)cc1	?	.	.	?	-25%	i
COc1ccc(OC)c(C2CC(=O)c3c([nH]c(C(=O)OCc4ccc(C)cc4)c3C)C2)c1 (stereo not given)	-3%	.	.	.	-3%	.
Cc1ccc(NC(=O)c2ccc(C(=O)c3ccccc3)cc2)nc1	-18%	?	?	15µM*	-8%	?
O=C(C1CCN(S(=O)(=O)N2CCC3(CC2)OCCO3)CC1)N1CCN(Cc2ccccc2)CC1	-9%	8%	2%[9.24 µM]	i	-10%	i
COC(=O)c1sc(NC(=O)CCCn2nc([N+](=O)[O-])cc2C)c(C(=O)OC)c1C	-2%	-3%	-1%	i	3%	0.92µM*
COc1ccc(C)cc1NC(=O)Nc1cnccn1	-1%	4%	3%	i	-3%	i
COc1cc(C2C3=C(Nc4ncnn42)c2ccccc2CC3)cc(OC)c1OC (stereo not given)	-33%	0.73µM*	0.73µM*	0.29µM*	-9%	0.65µM*
O=C1NC(=S)S/C1=C\C=C\c1ccc([N+](=O)[O-])o1	2.2µM*	5.8µM*	5.2µM*	?	-105%	4.1µM*
Cc1ccc(NC2=CC(=O)CC(C)(C)C2)cc1C	0%	-3%	2%	i	-23%	16µM*
S=C(Nc1cccc(Cl)c1)N(CCCN1CCCC1)Cc1cccn1Cc1ccc(Cl)cc1	?	16µM*	18µM*	?	25µM*	12µM*
CCCn1c(SCC(=O)Nc2ccc(NC(C)=O)cc2)nc2c1c(=O)n(C)c(=O)n2C	4%	2%	-13%	i	10%	i
Cc1cccc(Oc2nccc(C(F)(F)F)c2C(=O)Nc2ccc(F)cc2F)c1	-29%	?	-29%	i	-31%	i
SMILES	TGFb SMAD3 inh	HT1080NT lethal	HT1080 IDH1KD tx	KB-3-1 tox	HepG2 viability	KB-V1 MDR tox
COc1ccccc1C1(CCNC(C)c2cccs2)CCOC(C(C)C)C1 (stereo not given)	?	?	?	i	-60%	?
NS(=O)(=O)c1ccc(S(=O)(=O)N2CCN(c3nc(-c4cccs4)nc4ccccc34)CC2)cc1	-27%	.	.	i	0%	i
CCn1nc(C)c2c(-c3ccccc3)cc(=O)n(C(C)C(=O)Nc3cccc(F)c3)c21 (stereo not given)	23%	.	.	i	0%	?
COc1ccc(OC)c2[nH]c(=O)c(CCNC(=O)COc3ccccc3)cc12	-5%	9%	-2%	i	5%	9.2µM*
O=C(N/N=C/c1cc(Br)ccc1O)C(=O)Nc1ccccc1OC(F)(F)C(F)F	?	1.4µM*	0.89µM*	?	-35%	?
COCCCNc1nnc(Cc2ccccc2)c2ccccc12	-1%	10%	8%	i	-16%	i
CCOc1cccc(CC(=O)N2CCc3c([nH]c4ccccc34)C2c2ccc(C)cc2)c1OCC (stereo not given)	-4%	.	.	.	-17%	.
CC1(C(=O)O)CCN1C(=O)COc1ccc(Cl)cc1 (stereo not given)	-5%	21%	10%	i	3%	i
Cc1c(C(=O)OC/C(O)=C(\C#N)c2nc3ccccc3[nH]2)oc2ccccc12	13µM*	?	?	i	-56%	i
COc1cc(/C=C2\SC(=S)N(CCC(=O)Nc3cccc(O)c3)C2=O)cc(OC)c1OC	13µM*	?	?	i	-36%	i
CCCCn1c(NCc2cc(C)ccc2O)nc2ccccc21	?	-29%	?	i	-24%	i
CC(C)COC(=O)N1CCCCC1c1cc(C(=O)NCc2cccnc2)no1 (stereo not given)	1%	5%	12%	i	0%	i
C[C@@H](C[C@@H](O)[C@H](O)C(C)(C)O)[C@@H]1CC[C@]2(C)C3=CC[C@H]4C(C)(C)C(=O)CC[C@]4(C)[C@H]3CC[C@@]12C	11µM*	1%	4%	?	11µM*	?
CC(=O)NCc1nc2cccnc2n1Cc1ccccc1	-1%	.	.	.	-2%	.
